{"source": "the supplement of paper PMC10981050", "note": "Counter-ions that a name gives are not always drawn.", "data": [{"system": "MOLM14", "assay": "cell viability relative to vehicle control; higher = less cytotoxic", "details": "10 µM; SRSF2 genotype: SRSF2 P95H/wt", "outline": "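Each screen used CRISPR-edited mutant and wild-type clones from four leukaemia lines. Compounds were acoustically dispensed at a single 10 µM dose, and CellTiter-Glo luminescence was read after 48 h with the supernatant first removed. Viability was analysed in Genedata Screener and given as percent of the on-plate vehicle control.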", "units": {"cell viability": "%"}, "values": [{"smiles": "NC(=O)c1cccc2cn(-c3ccc(C4CCCNC4)cc3)nc12", "note": "(stereo unspecified) [MK-4827(Niraparib)]", "cell viability": 25.2}, {"smiles": "CCOC(=O)C1=C(COCCN)NC(C)=C(C(=O)OC)C1c1ccccc1Cl", "note": "(stereo unspecified) [Amlodipine besylate (Norvasc)]", "cell viability": 54.7}, {"smiles": "Cc1ccccc1C(OCCN(C)C)c1ccccc1", "note": "(stereo unspecified) [Orphenadrine citrate (Norflex)]", "cell viability": 93.3}, {"smiles": "Cc1ccc(C(C)C)cc1O", "note": "[Carvacrol]", "cell viability": 99}, {"smiles": "CN1CCN(c2ccc(C(=O)Nc3n[nH]c4ccc(Cc5cc(F)cc(F)c5)cc34)c(NC3CCOCC3)c2)CC1", "note": "[Entrectinib (RXDX-101)]", "cell viability": 0.29}, {"smiles": "Nc1nc(N)nc(-c2cc(Cl)ccc2Cl)n1", "note": "[Irsogladine]", "cell viability": 101}, {"smiles": "O=C(Nc1ncc([N+](=O)[O-])s1)c1ccccc1O", "note": "[Tizoxanide]", "cell viability": 96.9}, {"smiles": "CO[C@H]1C[C@@H]2CC[C@@H](C)[C@@](O)(O2)C(=O)C(=O)N2CCCC[C@H]2C(=O)O[C@H]([C@H](C)C[C@@H]2CC[C@H](n3cnnn3)[C@H](OC)C2)CC(=O)[C@H](C)/C=C(\\C)[C@@H](O)[C@@H](OC)C(=O)[C@H](C)C[C@H](C)/C=C/C=C/C=C/1C", "note": "[Zotarolimus (ABT-578)]", "cell viability": 60.8}, {"smiles": "O=C(c1ccc(OCCCc2c[nH]cn2)cc1)C1CC1", "note": "[Ciproxifan Maleate]", "cell viability": 95.9}, {"smiles": "Cc1ccc2nc(CN(CCN(Cc3nc4ccc(C)cc4[nH]3)Cc3nc4ccc(C)cc4[nH]3)Cc3nc4ccc(C)cc4[nH]3)[nH]c2c1", "cell viability": 0.58}, {"smiles": "Nc1c(Br)cc(Br)cc1CN[C@H]1CC[C@H](O)CC1", "note": "[Ambroxol]", "cell viability": 101}]}]}
